Assay results from PubChem BioAssay AID1159580 (chemical genetic matrix, 2015).
Screen size: about 5,500 compounds; about 2,000 (36%) were called active. Roughly 18% stayed inconclusive and do not appear here. No stated cut-off is given here; in the data, active means normalized growth mostly below about 0.91 (no sharp cut-off); inconclusive means no clear call, values can overlap the other calls; inactive means mostly above about 0.92. The list shows a part of the results.

Assay: chemical genetic growth profiling, strain panel (AID 1159580);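 further: tested at 20 µM; growth read once vehicle control cultures reached saturation at 30 °C; 1 = growth at the plate median or of vehicle wells; lower values mean less growth of the strain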
Conditions: S. cerevisiae deletion strains, growth OD

Measured: normalized growth

CC(=O)Nc1cccc(O)c1
inactive: locus YAL013W, strain DEP1, active compounds read low 1 | locus YAL021C, strain ccr4, active compounds read low 1.01 | locus YAL026C, strain drs2, active compounds read low 1.03 | locus YAL030W, strain snc1, active compounds read low 1.01 | locus YBL061C, strain skt5, active compounds read low 1.01 | locus YBR009C, strain hhf1, active compounds read low 0.984 | locus YBR021W, strain FUR4, active compounds read low 1.01 | locus YBR023C, strain chs3, active compounds read low 1.03 | locus YBR171W, strain sec66, active compounds read low 1.02 | locus YBR229C, strain ROT2, active compounds read low 1.01 | locus YBR231C, strain swc5, active compounds read low 1 | locus YBR279W, strain paf1, active compounds read low 1.02 | locus YCL011C, strain gbp2, active compounds read low 1.04 | locus YCL016C, strain dcc1, active compounds read low 1.05 | locus YCL029C, strain bik1, active compounds read low 0.993 | locus YCL061C, strain MRC1, active compounds read low 1.01 | locus YCL069W, strain vba3, active compounds read low 1.01 | locus YCR088W, strain abp1, active compounds read low 1.02 | locus YDL005C, strain med2, active compounds read low 1.02 | locus YDL035C, strain GPR1, active compounds read low 0.992 | locus YDL040C, strain nat1, active compounds read low 0.999 | locus YDL074C, strain BRE1, active compounds read low 1.02 | locus YDL101C, strain DUN1, active compounds read low 1.02 | locus YDL134C, strain PPH21, active compounds read low 0.983 | locus YDL185W, strain tfp1, active compounds read low 0.993 | locus YDL192W, strain arf1, active compounds read low 1.01 | locus YDR001C, strain nth1, active compounds read low 1.01 | locus YDR069C, strain doa4, active compounds read low 1.03 | locus YDR101C, strain arx1, active compounds read low 0.989 | locus YDR137W, strain rgp1, active compounds read low 1.03 | locus YDR150W, strain NUM1, active compounds read low 0.998 | locus YDR159W, strain sac3, active compounds read low 0.954 | locus YDR162C, strain NBP2, active compounds read low 0.999 | locus YDR195W, strain ref2 0.986 | locus YDR297W, strain sur2, active compounds read low 0.998 | locus YDR318W, strain mcm21, active compounds read low 1.01 | locus YDR334W, strain swr1, active compounds read low 1.02 | locus YDR335W, strain msn5, active compounds read low 1.01 | locus YDR388W, active compounds read low 0.998 | locus YDR392W, strain spt3, active compounds read low 0.99 | locus YDR502C, strain sam2, active compounds read low 0.986 | locus YEL003W, strain gim4, active compounds read low 1 | locus YEL037C, strain rad23, active compounds read low 1 | locus YEL061C, strain CIN8 (second series), active compounds read low 1 | locus YEL061C, strain CIN8, active compounds read low 1.01 | locus YER015W, strain faa2, active compounds read low 1.02 | locus YER016W, strain bim1, active compounds read low 1.03 | locus YER110C, active compounds read low 1 | locus YER111C, strain swi4, active compounds read low 1.01 | locus YER155C, strain BEM2 (second series), active compounds read low 0.999 | locus YER155C, strain BEM2, active compounds read low 1.01 | locus YER167W, strain BCK2, active compounds read low 1 | locus YFR010W, strain ubp6, active compounds read low 0.994 | locus YGL078C, strain dbp3, active compounds read low 0.994 | locus YGL086W, strain mad1, active compounds read low 0.99 | locus YGL167C, strain pmr1, active compounds read low 1.01 | locus YGL173C, strain kem1, active compounds read low 0.987 | locus YGL227W, strain vid30, active compounds read low 1.02 | locus YGL240W, strain doc1, active compounds read low 0.977 | locus YGL248W, strain PDE1, active compounds read low 1.02 | locus YGL253W, strain hxk2, active compounds read low 1.04 | locus YGR078C, strain PAC10, active compounds read low 1.01 | locus YGR135W, strain pre9, active compounds read low 1.02 | locus YGR252W, strain gcn5, active compounds read low 1 | locus YHR013C, strain ard1, active compounds read low 1.04 | locus YHR027C, strain rpn1, active compounds read low 1.01 | locus YHR030C, strain SLT2, active compounds read low 1 | locus YHR079C, strain IRE1 (second series), active compounds read low 0.997 | locus YHR094C, strain hxt1, active compounds read low 0.997 | locus YHR129C, strain ARP1, active compounds read low 1.01 | locus YHR142W, strain chs7, active compounds read low 1.04 | locus YHR200W, strain rpn10, active compounds read low 0.996 | locus YIL066C, strain RNR3, active compounds read low 1 | locus YIL073C, strain SPO22, active compounds read low 1.02 | locus YIL125W, strain kgd1, active compounds read low 0.994 | locus YIR030C, strain dcg1, active compounds read low 0.991 | locus YJL092W, strain hpr5, active compounds read low 1.01 | locus YJL095W, strain BCK1 (second series), active compounds read low 1.03 | locus YJL095W, strain BCK1, active compounds read low 1.03 | locus YJL115W, strain asf1, active compounds read low 1.02 | locus YJL129C, strain trk1, active compounds read low 1.04 | locus YJL134W, strain LCB3, active compounds read low 1.02 | locus YJL154C, strain vps35, active compounds read low 1.01 | locus YJL164C, strain tpk1, active compounds read low 1.03 | locus YJL166W, strain qcr8, active compounds read low 0.982 | locus YJL168C, strain set2, active compounds read low 1.02 | locus YJL187C, strain SWE1 (second series), active compounds read low 1.02
